GLD-1 RNA inh = GLD-1/TGE RNA complex disruptors, primary screen, biochemical, fluorescence polarization. Female germline-specific tumor suppressor gld-1 (Caenorhabditis elegans), Q17339. purified GLD-1 + fluorescein TGE RNA. inhibition, % at 5.96 µM. 320,000 compounds, 0.44% hits. AID 2280, 2010;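 active = percent inhibition above a per-plate cutoff, the plate mean of test compounds plus 3 SD, cut at about 30% in these data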
EBV gp42 inh = Epstein-Barr virus gp42 inhibitors, primary screen, biochemical, uHTS, fluorescence polarization; Glycoprotein 42 (Epstein-Barr virus (strain AG876)), Q1HVG2; Fluorescence polarization binding assay, mP read-out; inhibition, % (tested at 21.74 µM); 220,000 compounds, 0.42% hits; AID 1085, 2008; in the data active = inhibition above about 50%
MCL1-BIM inh = inhibitors of MCL1 binding to BIM-BH3, primary screen, biochemical, fluorescence polarization; GST-MCL1 / FITC-Bim-BH3 fluorescence polarization; inhibition, % at 10.9 µM; 320,000 compounds, 0.68% hits;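 active = inhibition above the mean inhibition of all tested compounds plus 3 SD, set per campaign, cut at about 40% in these data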;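 note: higher means more loss of mP so more displacement of Bim peptide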
Bcl-xL primary = inhibitors of human Bcl-xL, primary screen, biochemical, fluorescence polarization, HTS; Bcl-2-like protein 1 (Homo sapiens), Q07817; GST-Bcl-xL / FITC-Bim BH3 peptide fluorescence polarization; inhibition, % at 10.9 µM; 320,000 compounds, 0.7% hits; AID 2129, 2009;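 active = inhibition above the mean of all tested compounds plus 3 SD, cutoff set per campaign, cut at about 30% in these data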;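 note: inhibitors lower millipolarization by displacing the labeled peptide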
Target sequence (Q07817 whole entry, looked up): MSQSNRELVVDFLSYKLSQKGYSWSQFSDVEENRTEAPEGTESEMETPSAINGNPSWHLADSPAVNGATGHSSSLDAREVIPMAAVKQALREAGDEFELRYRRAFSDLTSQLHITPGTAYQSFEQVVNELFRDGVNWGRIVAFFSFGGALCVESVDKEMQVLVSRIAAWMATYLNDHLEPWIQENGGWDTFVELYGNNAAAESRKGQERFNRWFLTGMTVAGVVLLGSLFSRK
E coli Lon inh = inhibitors of E. coli Lon protease, primary screen, biochemical, fluorescence polarization | purified E. coli Lon protease | inhibition, % at 7.94 µM | AID 602123, 2011 | 360,000 compounds, 0.42% hits; in the data active = inhibition above about 13%, passing the limit was not always enough
MEX-5 binding = MEX-5 zinc finger RNA-binding disruptors – biochemical, C. elegans, fluorescence polarization, MLPCN library, primary screen; activity score (negative = inhibition of binding), % at 10 µM; 300,000 compounds, 0.38% hits; AID 1832, 2009; MEX-5/FITC-TCR2 RNA binding; active compounds read low; Zinc finger protein mex-5 (Caenorhabditis elegans), Q9XUB2;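 active = inhibition past about -25% in most replicates, and total fluorescence under double the plate's negative control median, limit read from the data; inconclusive = replicates evenly split on the limit, or fluorescence at least double controls; inactive = too little inhibition in most replicates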
Target sequence (Q9XUB2 whole entry, looked up): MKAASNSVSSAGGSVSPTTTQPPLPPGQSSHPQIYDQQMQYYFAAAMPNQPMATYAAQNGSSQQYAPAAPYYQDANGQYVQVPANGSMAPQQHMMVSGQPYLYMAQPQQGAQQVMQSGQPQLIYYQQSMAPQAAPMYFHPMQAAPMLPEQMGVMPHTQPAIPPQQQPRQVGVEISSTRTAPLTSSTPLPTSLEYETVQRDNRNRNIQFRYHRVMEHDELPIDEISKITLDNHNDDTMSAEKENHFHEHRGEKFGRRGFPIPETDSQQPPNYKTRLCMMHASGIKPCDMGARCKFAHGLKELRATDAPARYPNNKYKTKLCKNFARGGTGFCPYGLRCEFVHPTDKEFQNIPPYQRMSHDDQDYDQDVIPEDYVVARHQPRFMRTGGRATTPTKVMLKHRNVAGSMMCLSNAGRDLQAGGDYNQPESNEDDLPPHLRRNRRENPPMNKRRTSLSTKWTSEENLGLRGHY
BCLXL inh confirm = Bcl-xL inhibitors blocking Bim BH3 binding, confirmation, counter-screen for MCL1 inhibitor project, biochemical, fluorescence polarization | GST-Bcl-xL / FITC-Bim BH3 peptide FP binding | AID 2166, 2009 | shares compounds with MCL1-BIM inh | inhibition, % at 10.9 µM | 1,700 compounds, 54% hits;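 active = inhibition above a cutoff equal to the mean inhibition of all tested compounds plus 3 SD, cut at about 30% in these data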
MCL1 inh confirm = inhibitors of MCL1 binding to BIM-BH3, confirmation, biochemical, fluorescence polarization, triplicate | shares compounds with MCL1-BIM inh | GST-MCL1 / FITC-Bim-BH3 fluorescence polarization | AID 2168, 2009 | inhibition, % at 10.9 µM | 1,700 compounds, 61% hits;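 active = inhibition above the average of all tested compounds plus 3 SD, cut at about 40% in these data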
Numbers stand for hits; i = inactive; ? = inconclusive; nt = no result shown; + = active, no number. A selection: hits, their analogues and other compounds. The true share with any hit is near 1.5%.

SMILES	GLD-1 RNA inh	EBV gp42 inh	MCL1-BIM inh	Bcl-xL primary	E coli Lon inh	MEX-5 binding	BCLXL inh confirm	MCL1 inh confirm
COCCN1C(=O)Cc2c1nc(N)c1c(N)nc(N3CCN(c4ccc(F)cc4)CC3)c(C#N)c21	i	i	41.7	i	i	i	i	i
C/C(=N/OC(=O)c1ccc(C)cc1)c1cccs1	i	i	i	i	i	i	nt	nt
N#CC1=C(N)Oc2cc(N)ccc2C1c1ccc(F)cc1F (stereo not drawn)	i	nt	54.2	54.7	i	i	i	i
CC(=O)n1nc(-c2ccc(C)cc2)nc1NCc1ccco1	nt	i	nt	nt	i	i	nt	nt
CCOC(=O)/C=C1\SC(C)C(=O)N1CC(=O)N(CCC#N)c1ccccc1 (stereo not drawn)	i	nt	i	i	i	nt	nt	nt
CN1C2C=C3C(C#N)=C(N)C(C#N)(C#N)[C@@H](c4cccc(F)c4)[C@@H]3C1CC2 (stereo partly drawn)	i	i	i	31	i	i	nt	nt
O=C1c2ccccc2-c2onc3c(N4CCN(CCO)CC4)cc(N4CCN(C(=O)c5ccco5)CC4)c1c23	i	nt	83.0	63.4	i	i	53.1	58.3
CN1C2C=C3C(C#N)=C(N)C(C#N)(C#N)[C@H](c4c(F)cccc4F)[C@H]3C1CC2 (stereo partly drawn)	i	i	i	i	i	i	nt	nt
COC1CCN(C(=O)CC2C(=O)NCCN2CC2CCCCC2)CC1 (stereo not drawn)	i	i	i	i	i	i	nt	nt
O=C(NCc1cccs1)C(=O)NCC1OCCCN1S(=O)(=O)c1cc(F)ccc1F (stereo not drawn)	i	nt	i	i	i	i	nt	nt
CCN1C(=O)/C(=C/c2cnn(CC)c2C)SC1=S	i	i	i	i	i	i	nt	nt
COc1ccc(NC(=O)Cc2ccc(Cl)cc2)cc1S(=O)(=O)N1CCCCC1	i	nt	i	i	i	nt	nt	nt
O=C(O)C(C(=O)/C=C/c1ccco1)=C1SCCS1	i	i	51.4	i	i	i	i	55.8
CCN(CC(=O)Nc1c(F)cccc1F)C(=O)/C=C/c1ccc2ccccc2n1	i	nt	86.5	31.8	i	i	i	90.2
O=C1CC(c2ccccc2F)c2c(c3ccccc3[nH]c2=O)O1 (stereo not drawn)	i	i	i	i	i	nt	nt	nt
O=C1/C(=N\S(=O)(=O)c2cccs2)C([n+]2cccc(Cc3ccccc3)c2)=C([O-])c2ccccc21	179	142	+	+	i	?	+	+
CCOc1cc(C2C3=C(CCCC3=O)N(C)C3=C2C(=O)CCC3)cc(Cl)c1O	i	i	49.6	i	i	i	i	i
O=C(NNC(=O)c1ccccc1OCc1ccccc1Cl)c1csc(N2CCOCC2)n1	i	nt	i	i	i	i	nt	nt
O=C(Nc1ccc(Nc2ccncc2)cc1)c1ccc([N+](=O)[O-])cc1	i	i	i	i	i	i	nt	nt
O=C(NCC1CCCO1)c1ccc2c(=O)n(Cc3cccc(Br)c3)c(=S)[nH]c2c1 (stereo not drawn)	i	i	i	i	i	i	nt	nt
CCOC(=O)c1cc(S(=O)(=O)N2CCN(c3ccccc3OC)CC2)cn1C	i	nt	i	i	i	i	nt	nt
O=C(CN1C(=O)/C(=C/c2ccco2)SC1=S)NC1CCS(=O)(=O)C1 (stereo not drawn)	i	nt	63.6	44.1	i	i	i	i
CC1(C)CC2CC(C)(CN2C(=O)c2ccc([N+](=O)[O-])cc2[N+](=O)[O-])C1 (stereo not drawn)	i	i	i	i	i	i	nt	nt
O=C1CCC/C1=c1\s/c(=C\c2cccnc2)c(=O)n1-c1ccccc1	i	i	i	i	i	-26	nt	nt
O=C(COc1ccc([N+](=O)[O-])cc1)NNC(=O)Nc1ccc([N+](=O)[O-])cc1	i	nt	i	i	i	i	nt	nt
SMILES	GLD-1 RNA inh	EBV gp42 inh	MCL1-BIM inh	Bcl-xL primary	E coli Lon inh	MEX-5 binding	BCLXL inh confirm	MCL1 inh confirm
CC(=O)Nc1nonc1NC(=O)CSc1ccccn1	83	i	i	i	i	i	nt	nt
CC1(C)CC(=O)C(c2ccccc2)(c2ccccc2)C(=O)C1	nt	nt	nt	nt	i	nt	nt	nt
O=C(c1ccc2nc(-c3ccco3)c(-c3ccco3)nc2c1)N1CCN(c2ncccn2)CC1	i	i	81	38	i	i	35	50
CCOc1ccc(NC(=O)Nc2ccc(Cc3ccncc3)cc2)cc1	i	i	i	36	i	i	nt	nt
O=C(c1nc2ccc(Cl)cn2c1CN1CCCC1)N1CCc2ccccc2C1	37.2	nt	67.4	56.6	i	i	62.7	87.2
COc1ccc(-c2ccc(CN3C(C)C(=O)N(Cc4cn(CCC5OCCO5)nn4)CCS3(=O)=O)cc2)cc1OC (stereo not drawn)	nt	nt	nt	nt	i	nt	nt	nt
CCCCC(=O)N(C)c1c(C)nc2ccc(C(=O)N3CCN(S(=O)(=O)CC)CC3)cn12	nt	nt	nt	nt	i	nt	nt	nt
COc1cc(OC)c(NC(=O)c2cncn2-c2ccc(F)cc2)cc1Cl	i	nt	i	i	i	i	nt	nt
O=C(NNS(=O)(=O)c1ccc([N+](=O)[O-])cc1)C(=O)Nc1cccc(C(=O)O)c1	i	nt	i	i	i	-75	nt	nt
O=C(CNCc1ccccc1)Nc1ccc(F)cc1	i	i	42.7	i	i	i	i	i
COc1cccc2c(SCC(=O)N/N=C/c3ccc(O)c(O)c3)cc(C)nc12	i	i	42.6	i	i	i	36.3	71.9
O=C(O)CCCN1C(=O)/C(=C/C=C/c2ccco2)SC1=S	i	i	80.1	46.5	i	i	i	i
CCC(NC(C)C)C(O)c1ccc(O)c(O)c1 (stereo not drawn)	i	i	i	i	i	-29	nt	nt
Cc1ccc(C)n1Cc1ccc(C(=O)O)cc1	i	i	92	41	i	nt	36	110
COC1CCN(C(=O)CC2C(=O)NCCN2CC(C)(C)C)CC1 (stereo not drawn)	i	i	50.2	44.6	i	i	i	i
Cc1ccc(-c2cc(C(=O)N3CCCc4ccccc43)c3ccccc3n2)cc1	i	i	i	i	i	i	nt	nt
Cc1cccc(NC(=O)c2ccc(S(=O)(=O)N3CCCC3)cc2)c1C	i	nt	i	i	i	i	nt	nt
Cc1cc(C(=O)COC(=O)c2ccc(N)cc2)c(C)n1-c1c(C)n(C)n(-c2ccccc2)c1=O	i	i	i	i	i	i	nt	nt
Oc1[nH]c2ccc(Br)cc2c1N=Nc1ccc(F)cc1	107	nt	+	183	i	?	143	198
c1ccc(C2Nc3cccc4cccc(c34)N2)cc1	i	nt	51.8	38.6	i	i	40.1	55.0
CN(C(=O)c1cccc(NC(=O)Cc2ccc(NC(=O)C3CCCN(C(=O)C4CCC4)C3)cc2)c1)C1CC1 (stereo not drawn)	nt	nt	nt	nt	i	nt	nt	nt
CC1=C(C#N)C(=O)OC(C)(C)C1	62.8	i	100.3	85.7	i	-47.0	34.6	49.7
